# WT yeast gro inh = growth inhibition of WT yeast, mitochondrial fusion screen; mitochondrial fusion phenotypic screen, WT strain; inhibition, % at 10 µM; actives 2.1% (n = 190,000); in the data active = inhibition above about 58%; tested in S. cerevisiae
# Autophagy mod = autophagy modulation, high-content screen | MEF GFP-LC3 puncta imaging; test concentration mostly 10 µM | calls only at 10 µM (by protocol) | actives 0.98% (n = 190,000) | AID 463193;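 active = percentage of spot-positive cells more than 3 SD above its plate mean, without a fluorescence outlier flag or 80% toxicity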;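 note: spot-positive cell cutoff set from DMSO-treated cells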
# Insulin prom up = MIN6 insulin promoter up-regulation; MIN6 insulin promoter-GFP reporter, high-content imaging; hits give high values; z-score at 5 µM; actives 0.3% (n = 190,000);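 active = z-score above 3 at 5 µM with at least 500 cells counted in the well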
# Insulin prom inh = TRM-6 insulin promoter activity inhibition; TRM-6 cells (human fetal islet line), insulin promoter-eGFP reporter, imaging; reporter expression induced with tamoxifen; inhibition, % at 2 µM; actives 0.9% (n = 130,000); AID 1273;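 active = inhibition above the mean plus 3 SD, with well images judged a real hit on visual review, cut at about 60% in these data, passing the limit was not always enough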
# Lmaj promast = inhibitors of Leishmania major promastigote growth; Leishmania major promastigotes, resazurin fluorescence viability; inhibition, % at 10 µM; actives 9% (n = 200,000); AID 1063; in the data active = inhibition above about 50%;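 note: promastigotes grown with compound for 44 hours at 28 °C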
# The depositor's hits bear a star; i = inactive; nt = no result shown; + = active, no number. Rows were chosen to be rich in hits. Some 11% of all compounds tested hit in one or more screens of this group.
SMILES,WT yeast gro inh,Autophagy mod,Insulin prom up,Insulin prom inh,Lmaj promast
CCCCCCn1c(CN2CCCCC2CC)nc2c1c(=O)n(C)c(=O)n2C (stereo not given),16,i,0.78,nt,60*
CC1=C(C#N)C(=O)N(C2CCS(=O)(=O)C2)C(=O)/C1=C\c1ccc(C)o1 (stereo not given),nt,nt,0.18,nt,nt
CCc1cccc(OCCn2nc(C(=O)O)c3ccccc3c2=O)c1,38,i,-0.15,40,7
CNc1ccc(Br)cc(C(=O)/C=C/c2cccc(OC)c2)c1=O,-11,i,nt,nt,57*
CC(C)N(C(=O)CSc1nnnn1C1CCCC1)C(C)C,0,i,nt,nt,0
COc1cccc(CN2CCCC(C(=O)c3ccc4c(c3)OCO4)C2)c1O (stereo not given),14,i,0.03,nt,82*
COc1cccc(CC2(CO)CCCN(Cc3ccc4c(c3)OCCO4)C2)c1 (stereo not given),2,i,-0.82,nt,53*
O=[N+]([O-])c1ccc(N/N=C/c2ccc(O)c(O)c2O)c(S(=O)(=O)N2CCOCC2)c1,11,i,-0.04,nt,28
NCC12CC3CC(C1)CC(CN)(C3)C2,19,i,3.1*,nt,-3
O=C(NNc1nc2c(F)cccc2s1)C1COc2ccccc2O1 (stereo not given),-12,i,0.65,-22,1
COc1ccccc1N(CC(=O)NC(C)(C)C)S(=O)(=O)c1cccs1,-1,i,0.04,-10,47
CCn1c(SCC(=O)N2CCc3ccccc3C2)nc2sc(C)c(C)c2c1=O,8,i,-0.66,nt,-4
CCO[C@@H]1OC(C(=O)NCc2ccccc2)=C[C@H](c2coc3ccccc3c2=O)[C@H]1CCCO,-3,i,nt,nt,4
Clc1ccc(Cc2nc(-c3cccnc3)no2)cc1,-3,i,nt,-40,-4
Cc1ccc(S(=O)(=O)NCCC(c2ccc(F)cc2)c2ccco2)cc1 (stereo not given),37,i,-0.21,-28,56*
Cc1cccc(C2CC(c3ccc(Cl)cc3)Nc3nc(N)nn32)c1 (stereo not given),5,nt,-0.99,nt,64*
CSc1sc(C(=O)O)c(C)c1C(C)=O,-3,i,-0.08,-26,5
CCN(C(=O)CSc1nnc2nc(C)cc(C)n12)c1ccccc1,-10,i,0.44,nt,-4
Cc1cc(C(=O)CSc2ncn[nH]2)c(C)n1-c1cccc(S(=O)(=O)N2CCOCC2)c1,-12,i,-0.94,-19,59*
O=C(O)c1ccc(Cl)c(S(=O)(=O)NCc2ccco2)c1,19,i,nt,-11,-6
O=C(Cc1ccccc1)NC(NCCc1ccccc1)C(Cl)(Cl)Cl (stereo not given),-7,i,nt,-22,98*
Cc1sc2nc(CN3CCCC3)nc(N3CCN(S(=O)(=O)c4cccs4)CC3)c2c1C,nt,i,-0.22,-57,56*
Oc1nc(Nc2ccc(F)cc2)sc1/C=C1\C=Nc2ccccc21,nt,nt,0.17,nt,nt
CC1CCc2nc(NC(=O)c3ccc(S(=O)(=O)N4CCCc5ccccc54)cc3)sc2C1 (stereo not given),-4,i,-1.6,37,15
CN1/C(=C\C(=O)Nc2ccc(Cl)cc2)C(C)(C)c2ccccc21,79*,i,-0.26,nt,17
SMILES,WT yeast gro inh,Autophagy mod,Insulin prom up,Insulin prom inh,Lmaj promast
O=C(CCn1cccc1)Nc1ccc(OC(F)(F)F)cc1,9,i,nt,21,-4
CN(C)CC(O)COC(c1ccc(Cl)cc1)c1ccc(Cl)cc1 (stereo not given),30,i,-1.1,nt,99*
Cc1ccc(C)c(NC(=O)CS(=O)(=O)c2cn(C)c3ccccc23)c1,1,i,0.46,40,2
Cc1ccccc1NC(=O)/C(=C/c1ccccc1)c1ccccc1,54,i,-0.61,26,44
O=C(NCC(c1cccnc1)N1CCN(c2ccc(F)cc2)CC1)c1cccc(Cl)c1 (stereo not given),-2,i,-0.59,-7,96*
CCOc1c2ccc(C(=O)NCc3ccco3)cc2nn1CC,13,i,0.15,nt,-2
O=S1(=O)CCN(Cc2ccccn2)CC1,nt,nt,-0.19,nt,nt
O=C(Nc1ccccc1)c1ccc(S(=O)(=O)N(CCO)CCO)cc1,-1,i,0,77*,7
CCOc1ccc2nc(NC(=O)COc3ccc(N(C)S(=O)(=O)c4ccc(C)cc4)cc3)sc2c1,nt,nt,0.1,nt,nt
Cc1ccc(-n2nc3c(c2NC(=O)C(C)(C)C)CSC3)c(C)c1,10,i,0.25,nt,0
COc1ccc2cc(S(=O)(=O)N3CCCCCC3)ccc2c1,12,i,0.66,nt,57*
O=[N+]([O-])c1cccnc1N1CCC(c2cc(-c3cccc(C(F)(F)F)c3)n[nH]2)CC1,78*,i,-1.5,-136,17
COc1ccc(C/C(C)=N/NC(=O)c2cccnc2)cc1,-18,i,-0.81,47,-11
CCc1ccc(C(=O)CN2C(=O)NC(C)(CCc3ccccc3)C2=O)cc1 (stereo not given),12,i,0.26,-78,-8
CCCCN(CC)CCNC(=O)c1cc2c(=O)n(C)c3ccccc3c2n1C,11,i,-0.91,nt,77*
CCc1nnc(NC(=O)CSc2nnc(-c3ccccc3OC)n2-c2ccccc2)s1,8,i,nt,29,-12
CC(C)C[C@H](NC(=O)c1nc[nH]c1C(=O)NC1CCN(C(=O)OC(C)(C)C)CC1)C(=O)OCc1ccccc1,45,i,nt,nt,51*
Cc1[nH]n(-c2ccccc2)c(=O)c1N=Nc1nccs1,22,i,-0.05,nt,96*
O=C(CN1CCN(Cc2ccccc2)CC1)N1CCCCCC1,2,i,-0.04,24,-7
CC(NC(=S)NCc1ccc(F)cc1)C12CC3CC(CC(C3)C1)C2 (stereo not given),77*,i,nt,-35,13
COc1cc(CNCc2cccnc2)ccc1OCC(=O)NC1CCCCC1,2,i,0.22,-25,86*
N#CC1=C(N)Oc2c(ccc3ccccc23)C1c1cccs1 (stereo not given),19,+,-1.7,-7,-1
CCOC(=O)CCc1c(C)nc(SCCN2CCCC2)c(C#N)c1C,9,i,nt,nt,81*
O=C1c2[nH]nc(-c3ccccc3O)c2C(c2ccccc2F)N1Cc1ccco1 (stereo not given),6,i,-0.98,16,100*
CCN1CCN(CCCN(Cc2ccco2)C(=S)Nc2cc(Cl)ccc2C)CC1,-1,i,-0.46,nt,72*
CCOC(=O)N1CCC(NC(=S)Nc2ccc3nc(N4CCN(C)CC4)cc(C)c3c2)CC1,-5,i,0.3,57,16
CCN(CC)c1ccc(/C=N/N=C(c2ccccc2)c2ccccc2)c(O)c1,0,+,2.3,-43,-1
O=C(NCCC1=CCCCC1)c1ccc(F)cc1,0,i,-0.11,-9,3
CCNC(=O)c1oc2c(c1C)C(=O)CC(C)(C)C2,-9,i,nt,71,6
